Results: PubChem BioAssay (NCATS)
Unmarked numbers belong to inactive results. Inconclusive results are not listed. The source made the active and inactive calls. Calls follow the shape of the dose curve; as a rule, active = well fitted curve in the direction sought with a large enough effect; inconclusive = small, poorly fitted or top-dose-only effect, or another doubt; inactive = no such curve, though single readings can be large; an effect the other way counts as inactive or inconclusive.

biological target: Beta-2 adrenergic receptor (Homo sapiens) (UniProt P07550); test: qHTS validation assay of beta-arrestin-biased ligands of beta2-adrenergic receptor (AID 485366); settings: cell-based beta-arrestin recruitment to ADRB2, qHTS; series mostly up to 46.1 µM; activation: at the top concentration; also: 0% is about no effect
Outline: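 Luminescence from a tTA-responsive luciferase, induced when recombinant beta-arrestin is recruited to recombinant beta2-AR, served as the agonism signal. Cells were exposed to compound for 18 hr at 37 degrees C; titrations spanned up to 46 microM.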

Beta-2 adrenergic receptor (Homo sapiens), sequence (P07550 whole entry, looked up): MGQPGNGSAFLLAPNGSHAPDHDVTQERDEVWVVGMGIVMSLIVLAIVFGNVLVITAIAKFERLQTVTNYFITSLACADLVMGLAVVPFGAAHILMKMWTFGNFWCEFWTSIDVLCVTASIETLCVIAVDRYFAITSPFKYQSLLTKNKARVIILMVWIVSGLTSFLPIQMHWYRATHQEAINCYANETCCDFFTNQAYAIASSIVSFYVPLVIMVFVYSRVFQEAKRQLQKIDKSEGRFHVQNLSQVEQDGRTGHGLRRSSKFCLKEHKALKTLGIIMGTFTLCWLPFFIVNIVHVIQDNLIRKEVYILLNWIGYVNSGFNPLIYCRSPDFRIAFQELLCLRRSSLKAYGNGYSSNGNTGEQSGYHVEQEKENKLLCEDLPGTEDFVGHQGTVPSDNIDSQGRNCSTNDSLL

| SMILES | activation [%] |
| --- | --- |
| CCN(CCCl)Cc1ccccc1Br | 0.3 |
| C=CCN1C[C@@H](C)N([C@H](c2ccc(C(=O)N(CC)CC)cc2)c2cccc(OC)c2)C[C@@H]1C | 0.487 |
| N#CCCN | -1.01 |
| N#C/C(=C/c1ccc(O)c(O)c1)C(N)=S | -0.169 |
| CCCN1CCc2cccc3c2[C@H]1Cc1ccc(O)c(O)c1-3 | -0.599 |
| CC(=O)c1c(O)c(C)c(O)c(Cc2c(O)c3c(c(C(=O)/C=C/c4ccccc4)c2O)OC(C)(C)C=C3)c1O | 2.53 |
| CC(N)c1cccc(Cl)c1Cl (stereo not given) | 0.207 |
| C=CCN1CCc2cccc3c2[C@H]1Cc1ccc(O)c(O)c1-3 | -0.151 |
| C[N+]1(C)CCc2cc3c(cc2[C@H]1[C@@H]1OC(=O)c2c1ccc1c2OCO1)OCO3 | -0.509 |
| CCCn1c(=O)c2[nH]c(C3CCCC3)nc2n(CCCOC(=O)c2ccc(S(=O)(=O)F)cc2)c1=O | 4.15 |
| CN1CCc2cc(O)cc3c2[C@H]1Cc1ccc(O)c(O)c1-3 | 0.0007 |
| COc1ccc2c(c1O)-c1cccc3c1[C@@H](C2)N(C)CC3 | -0.151 |
| C=CCN1CC[C@]23c4c5ccc(O)c4O[C@@H]2/C(=N/N=C2\CC[C@@]4(O)C6Cc7ccc(O)c8c7[C@@]4(CCN6CC=C)[C@@H]2O8)CC[C@@]3(O)C1C5 | 9.14 |
| COc1ccc2c(c1)/C(=C/c1cnc[nH]1)C(=O)N2 | -0.653 |
| CCCN1CCC[C@@H](c2cccc(O)c2)C1 | 0.0319 |
| CCCC[N+]1(C)C2CC(OC(=O)[C@H](CO)c3ccccc3)CC1C1OC12 (stereo not given in full) | 0.0626 |
| CC(=O)OCC1=C(C(=O)O)N2C(=O)[C@@H](NC(=O)CCC[C@@H](N)C(=O)O)[C@H]2SC1 | 0.496 |
| C[N+]1(C)C2CCC1CC(OC(=O)c1c[nH]c3ccccc13)C2 (stereo not given) | 3.19 |
| CCCN1CCc2cc(O)cc3c2[C@H]1Cc1ccc(O)c(O)c1-3 | -0.441 |
| NC(Cc1cc(O)c(O)cc1O)C(=O)O (stereo not given) | 0.773 |
| Ic1ccccc1CNC1C2CCN(CC2)C1C(c1ccccc1)c1ccccc1 (stereo not given) | -0.803 |
| CC(C)(O)[C@@H]1C2OC(=O)[C@@H]1[C@]1(O)C[C@H]3O[C@]34C(=O)O[C@H]2[C@]14C (tested in a mixture with another compound) | 4.5 |
| CC(C)[C@@]1(NC(=O)[C@@H]2C[C@@H]3c4cccc5[nH]cc(c45)C[C@H]3N(C)C2)O[C@@]2(O)[C@@H]3CCCN3C(=O)[C@H](Cc3ccccc3)N2C1=O | 23.9 |
| NC(=O)CI | -0.0046 |
| C=CCN(C1=NCCN1)c1c(Cl)cccc1Cl | -0.811 |
| CCCCCCC(C)(C)c1ccc([C@@H]2C[C@H](O)CC[C@H]2CCCO)c(O)c1 | 0.318 |
| CCNC(=O)[C@H]1O[C@@H](n2cnc3c(N)ncnc32)[C@H](O)[C@@H]1O | -0.197 |
| N[C@@H](Cn1ccc(=O)[nH]c1=O)C(=O)O | 3.16 |

biological target: ATP-dependent 6-phosphofructokinase (Trypanosoma brucei brucei) (UniProt O15648); test: qHTS Validation Assay to Find Inhibitors of T. brucei phosphofructokinase (AID 485368); also: potency is read from the fitted curve at half-maximal effect;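 as to activity change, negative = inhibition: 0% = full PFK enzyme control and -100% = wells without enzyme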; settings: T. brucei PFK enzyme assay, qHTS 7-point titration; series mostly up to 57.5 µM; activity change, negative = inhibition: at the top concentration
Outline: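 Activity was normalized between 1x (1.25 nM) PFK wells as no inhibition and enzyme-free wells as full inhibition, from luminescence after ADP-Glo detection of ADP made from 0.5 mM F6P and 0.1 mM ATP over 45 min.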

ATP-dependent 6-phosphofructokinase (Trypanosoma brucei brucei), sequence (O15648 whole entry, looked up): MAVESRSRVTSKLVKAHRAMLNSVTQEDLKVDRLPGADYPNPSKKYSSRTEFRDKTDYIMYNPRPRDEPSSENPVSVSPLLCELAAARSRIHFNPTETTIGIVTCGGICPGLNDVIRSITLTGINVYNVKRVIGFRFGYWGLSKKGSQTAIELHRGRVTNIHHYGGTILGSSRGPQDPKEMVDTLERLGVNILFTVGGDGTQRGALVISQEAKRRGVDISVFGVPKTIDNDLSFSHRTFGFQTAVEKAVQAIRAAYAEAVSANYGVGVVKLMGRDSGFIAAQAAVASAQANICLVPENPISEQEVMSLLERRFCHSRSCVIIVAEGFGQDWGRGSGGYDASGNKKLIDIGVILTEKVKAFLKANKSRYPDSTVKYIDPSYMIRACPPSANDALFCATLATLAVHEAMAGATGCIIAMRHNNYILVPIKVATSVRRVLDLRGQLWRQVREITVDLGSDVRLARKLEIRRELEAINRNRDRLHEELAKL

| SMILES | outcome | Potency | activity change, negative = inhibition [%] |
| --- | --- | --- | --- |
| CCN(CCCl)Cc1ccccc1Br | inactive | – | – |
| N#CCCN | inactive | – | – |
| C[C@@H]1O[C@@H](O[C@H]2C[C@@H](O)[C@]3(CO)[C@@H]4C(CC[C@]3(O)C2)[C@@]2(O)CC[C@H]([C@@H]3COC(=O)C3)[C@@]2(C)C[C@H]4O)[C@H](O)[C@H](O)[C@H]1O (stereo not given in full) | inactive | – | – |
| N=C(N)c1ccc(CS(=O)(=O)F)cc1 | inactive | – | – |
| CCCN1CCc2cccc3c2[C@H]1Cc1ccc(O)c(O)c1-3 | – | 12 µM (active) | – |
| COc1ccc2c(c1)c(CCN1CCOCC1)c(C)n2C(=O)c1cccc(Cl)c1Cl | – | – | 3.81 |
| CCN1C[C@@]2(COC)C3[C@@H](OC)C4[C@@H]1C3([C@@H]1C[C@]3(O)[C@H](OC(=O)c5ccccc5)[C@@H]1[C@]4(OC(C)=O)[C@@H](O)[C@@H]3OC)[C@H](OC)C[C@H]2O | inactive | – | – |
| C=CCN1CC[C@]23c4c5ccc(O)c4O[C@@H]2/C(=N/N=C2\CC[C@@]4(O)C6Cc7ccc(O)c8c7[C@@]4(CCN6CC=C)[C@@H]2O8)CC[C@@]3(O)C1C5 | inactive | – | – |
| COc1ccc2c(c1)/C(=C/c1cnc[nH]1)C(=O)N2 | inactive | – | – |
| CCCN1CCC[C@@H](c2cccc(O)c2)C1 | inactive | – | – |
| C[N+]1(C)C2CCC1CC(OC(=O)c1c[nH]c3ccccc13)C2 (stereo not given) | inactive | – | – |
| CCCN1CCc2cc(O)cc3c2[C@H]1Cc1ccc(O)c(O)c1-3 | – | 3.01 µM (active) | – |
| Ic1ccccc1CNC1C2CCN(CC2)C1C(c1ccccc1)c1ccccc1 (stereo not given) | inactive | – | – |
| C[C@H](N)Cc1cccc(C(F)(F)F)c1 | inactive | – | – |
| CC(C)(O)[C@@H]1C2OC(=O)[C@@H]1[C@]1(O)C[C@H]3O[C@]34C(=O)O[C@H]2[C@]14C (tested in a mixture with another compound) | inactive | – | – |
| CC(C)[C@@]1(NC(=O)[C@@H]2C[C@@H]3c4cccc5[nH]cc(c45)C[C@H]3N(C)C2)O[C@@]2(O)[C@@H]3CCCN3C(=O)[C@H](Cc3ccccc3)N2C1=O | – | – | 14.1 |
| NC(=O)CI | – | 19 µM (active) | – |
| CCS(=O)(=O)Nc1cccc(C(=C2CCCCC2)c2cnc[nH]2)c1 | inactive | – | – |
| C=CCN(C1=NCCN1)c1c(Cl)cccc1Cl | inactive | – | – |
| CCCCCCC(C)(C)c1ccc([C@@H]2C[C@H](O)CC[C@H]2CCCO)c(O)c1 | inactive | – | – |
| CCNC(=O)[C@H]1O[C@@H](n2cnc3c(N)ncnc32)[C@H](O)[C@@H]1O | inactive | – | – |
| N[C@@H](Cn1ccc(=O)[nH]c1=O)C(=O)O | inactive | – | – |
